Binding signal data for 18 sequences are collected here from publication PMC5869772, “Quantitative profiling of BATF family proteins/JUNB/IRF hetero-trimers using Spec-seq”.

This test addresses T1, BATF3;JUNB (human;human, UniProt Q9NR55;P17275 1-127;148-347, |).
T1 sequence 1: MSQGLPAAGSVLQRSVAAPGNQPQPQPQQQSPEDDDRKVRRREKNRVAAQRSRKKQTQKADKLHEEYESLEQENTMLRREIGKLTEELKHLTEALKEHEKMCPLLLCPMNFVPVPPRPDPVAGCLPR
T1 sequence 2: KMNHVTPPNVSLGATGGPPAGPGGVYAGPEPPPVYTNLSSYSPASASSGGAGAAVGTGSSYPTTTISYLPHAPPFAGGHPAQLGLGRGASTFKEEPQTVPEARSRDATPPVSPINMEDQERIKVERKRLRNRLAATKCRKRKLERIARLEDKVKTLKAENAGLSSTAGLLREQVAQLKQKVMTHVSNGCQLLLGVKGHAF
Nature of the test: Spec-seq (EMSA and sequencing of bound and unbound bands); 100 nM BATFx-JUNB, 1 uM dsDNA library, 50 mM K acetate, 20 mM Tris-acetate, 10 mM Mg acetate, 100 ug/ml BSA, pH 7.9, 10% glycerol, 30 min on ice; native 9% PAGE at 4 C; low values mean tight binding. As to conditions: protein: recombinant;recombinant; tags: N-terminal mCherry-TEV, cleaved off;C-terminal 6His; copies: 1;1; dsDNA, one strand shown. Summed up:
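The protein, at 100 nM, was incubated with 1 μM double-stranded degenerate DNA library for 30 min on ice in NEB Cutsmart buffer with 10% glycerol, then resolved by native 9% PAGE at 4 °C. Excised bound and unbound bands were PCR-barcoded and Illumina-sequenced, and each sequence's relative binding energy in kT is −ln of its bound/unbound read-count ratio.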
Turning to “GATAGTCTCATTTTCACCCCGTGAAATGACTCCTTTGTTCCATTACAGTATCTGT”, the binding signal was determined as 0.584 kT.

Regarding “GATAGTCTCATTTTCACCCCGTGAAATGACGTCTTTGTTCCATTACAGTATCTGT”, the binding signal is -0.318 kT. The same measure for “GATAGTCTCATTTTCACCCCGTGAAAATTAGTCATTGTTCCATTACAGTATCTGT”: -1.24 kT.

Regarding “GATAGTCTCATTTTCACCCCGTGAAATGACGCACTTGTTCCATTACAGTATCTGT”, the binding signal is -0.203 kT. As to “GATAGTCTCATTTTCACCCCGTGAAATGAGTAAATTGTTCCATTACAGTATCTGT”, the binding signal was determined as 0.363 kT. The figure for “GATAGTCTCATTTTCACCCCGTGAAATGACTCATTTGTTCCATTACAGTATCTGT” is -1.24 kT; for “GATAGTCTCATTTTCACCCCGTGAAATGAGGCATTTGTTCCATTACAGTATCTGT” it is 0.744 kT; for “GATAGTCTCATTTTCACCCCGTGAAATAACGTCATTGTTCCATTACAGTATCTGT” it is -1.09 kT. As for “GATAGTCTCATTTTCACCCCGTGAAACAGAGTCATTGTTCCATTACAGTATCTGT”, the binding signal is -0.0855 kT. “GATAGTCTCATTTTCACCCCGTGAAATGACACAGTTGTTCCATTACAGTATCTGT”: the binding signal is 0.492 kT. In the case of “GATAGTCTCATTTTCACCCCGTGAAAGCGAGTCATTGTTCCATTACAGTATCTGT”, the binding signal is -0.148 kT.

For “GATAGTCTCATTTTCACCCCGTGAAATGAGTCCGTTGTTCCATTACAGTATCTGT”, the binding signal worked out at 1.04 kT.

“GATAGTCTCATTTTCACCCCGTGAAATGACCCATTTGTTCCATTACAGTATCTGT”: the binding signal came out at 0.67 kT. In the case of “GATAGTCTCATTTTCACCCCGTGAAACTAAGTCATTGTTCCATTACAGTATCTGT”, the binding signal was -0.118 kT. “GATAGTCTCATTTTCACCCCGTGAAACTGTGTCATTGTTCCATTACAGTATCTGT”: the binding signal was -0.22 kT. Turning to “GATAGTCTCATTTTCACCCCGTGAAATGACTTAATTGTTCCATTACAGTATCTGT”, the binding signal was -0.344 kT.

Consider “GATAGTCTCATTTTCACCCCGTGAAATCGAGTCATTGTTCCATTACAGTATCTGT”, for which the binding signal was -0.401 kT. The figure for “GATAGTCTCATTTTCACCCCGTGAAATAACTCATTTGTTCCATTACAGTATCTGT” is 0.332 kT.
